“And” between values parts separate entries of the source, which are not always exact repeats. Equal entries are not always repeated. The campaign covered roughly 16,000 compounds. About 5,700 (36%) were called active. About 24% were inconclusive and are not listed. The call rests on the fitted dose curve; in most records, active means well fitted curve in the direction sought with a large enough effect; inconclusive means small, poorly fitted or top-dose-only effect, or effect the other way; inactive means no such curve, though single readings can be large or run the other way. The list shows a part of the results.
Target: Cytochrome P450 1A2 (Homo sapiens) (UniProt P05177)
Experiment: Cytochrome panel assay with activity outcomes
Conditions: recombinant CYP, pro-luciferin dealkylation, luminescence, p450-cyp1a2; series mostly up to 57.1 µM
On the % scale 0 is the no-effect control and ±100 the full control effect.

Cytochrome P450 1A2 (Homo sapiens), sequence (P05177 whole entry, looked up): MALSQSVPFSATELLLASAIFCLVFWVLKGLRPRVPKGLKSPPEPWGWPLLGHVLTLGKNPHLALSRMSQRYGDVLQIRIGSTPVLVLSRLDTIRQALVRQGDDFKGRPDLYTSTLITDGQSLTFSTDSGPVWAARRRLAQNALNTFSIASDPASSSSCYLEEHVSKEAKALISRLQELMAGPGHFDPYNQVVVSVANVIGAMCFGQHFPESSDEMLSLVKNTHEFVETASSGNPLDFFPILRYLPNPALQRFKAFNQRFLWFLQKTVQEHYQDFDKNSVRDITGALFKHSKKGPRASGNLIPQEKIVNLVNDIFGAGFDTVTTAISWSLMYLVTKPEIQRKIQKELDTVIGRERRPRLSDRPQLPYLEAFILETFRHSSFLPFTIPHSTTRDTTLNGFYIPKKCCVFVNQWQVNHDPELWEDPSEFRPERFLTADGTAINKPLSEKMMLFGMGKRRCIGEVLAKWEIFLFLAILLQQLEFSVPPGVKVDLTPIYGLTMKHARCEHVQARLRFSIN

Row | SMILES | AC50 | activity, negative = inhibition
1 | O=C(Nc1ccccn1)c1ccco1 | 11.2 µM (active) | –
2 | C=CCNC(=O)c1onc(CSc2ccc(F)cc2)c1C(=O)O | inactive | –
3 | CC(C)NC(=O)CSc1nnc(C2CC2)n1-c1ccccc1 | inactive | –
4 | COCCn1c(=O)c(-c2ccccc2)nc2cnc(Nc3ccccc3)nc21 | 5.01 µM (active) | –
5 | Cc1nc(-c2cccnc2)sc1C(N)=O | 14.1 µM (active) | –
6 | C/C(=N\NC(=O)c1cccc(Br)c1)c1ccc(Br)cc1 | 0.282 µM (active) | –
7 | [Li+] | inactive | –
8 | CC(C)C[C@H](NC(=O)[C@@H](O)[C@@H](N)Cc1ccccc1)C(=O)O | inactive | –
9 | C1=C(CN2CCOCC2)COc2c1cccc2OC[C@@H]1CNCCO1 | 12.6 µM (active) | –
10 | CC12CCC(C(=O)Nc3ccccc3Br)(C/C1=N\O)C2(C)C (stereo unspecified) | inactive | –
11 | Sc1ccc2ccccc2c1CNCc1ccccc1 | 1.26 µM (active) | –
12 | O[C@@H]1[C@@H](OCc2ccccc2)OC[C@H](O)[C@@H]1O | – | -15.1% [at 11.4 µM] (inactive)
13 | O=C(c1cnccn1)N1CCC2(CC1)CN(c1ccccc1)C2 | inactive | –
14 | CC(=O)NCCNc1ncncc1-c1ccccc1C(F)(F)F | inactive | –
15 | Cc1ccc(S(=O)(=O)N(CC(=O)N/N=C/c2ccc(F)cc2)c2cccc3cccnc23)cc1 | inactive | –
16 | O=C(N/N=C/c1cc([N+](=O)[O-])ccc1N1CCNCC1)c1ccc([N+](=O)[O-])cc1 | inactive | –
17 | Fc1ccc2c(c1)C1C=CCC1C(c1cc3c(cc1Br)OCO3)N2 (stereo unspecified) | 0.891 µM (active) | –
18 | c1c[nH]c(CN2CCN(Cc3ncc[nH]3)CC2)n1 | – | 0.981% [at 11.4 µM] (inactive)
19 | COc1ccc(-c2nnc(-c3cccnc3)o2)cc1 | 12.6 µM (active) | –
20 | Cc1noc(C)c1C(=O)N1CCC[C@@]2(CCN(Cc3ccccc3)C2)C1 | inactive | –
21 | COC(=O)c1c(-c2cc(OC)c(OC)c(OC)c2)c2ccnc(OCc3ncccn3)c2c(=O)n1Cc1ccnc(C)c1 | inactive | –
22 | Cc1cc(N=Cc2c(CO)cnc(C)c2O)c(N=Cc2c(CO)cnc(C)c2O)cc1C.[Zn] | – | -10.4% [at 2.29 µM] (inactive)
23 | O=C(Nc1ccccc1C(=O)NCC1CCCO1)c1ccc(Cl)cc1Cl (stereo unspecified) | 8.91 µM (active) | –
24 | Cc1ccc(C(=O)c2cn(-c3ccc(F)c(Cl)c3)nn2)cc1 | inactive | –

Row | SMILES | AC50 | activity, negative = inhibition
25 | O=C(NC(=S)Nc1ccc(Oc2ccc(Cl)cc2)cc1)c1ccccc1 | inactive | –
26 | CC(C)(C)c1[nH]nc2c1C(c1ccc(OC(=O)c3ccco3)cc1)C(C#N)=C(N)O2 (stereo unspecified) | 31.6 µM (active) | –
27 | C=C(C)CNCCN | – | 2.24% [at 2.29 µM] (inactive)
28 | CC[C@]1(O)C[C@@H]2CN(CCc3c([nH]c4ccccc34)[C@](C(=O)OC)(c3cc4c(cc3OC)N(C)[C@H]3[C@](O)(C(=O)OC)[C@@H](C(=O)OC)[C@@]5(CC)C=CCN6CC[C@@]43[C@@H]65)C2)C1 | inactive | –
29 | O=C(O)c1cc(N=Cc2ccccc2O)cc(C(=O)O)c1 | – | -12.6% [at 11.4 µM] (inactive)
30 | COc1cc(/C=N/NC(=O)c2cccs2)ccc1OCc1ccccc1 | 0.794 µM (active) | –
31 | COCCNC(=O)c1cc(-c2cccc(OC)c2)on1 | 12.6 µM (active) | –
32 | C=C(CC1([C@@H](NP(=O)(c2ccccc2)c2ccccc2)[C@H]2C[C@@H]2CCCC)CC1)c1ccccc1 | inactive | –
33 | CCOC(=O)C1CCCN(S(=O)(=O)c2ccccc2)C1 (stereo unspecified) | inactive | –
34 | O=c1cc(CN2CCN(c3ccc(F)cc3)CC2)c2cc3c(cc2o1)CCCC3 | inactive | –
35 | COc1ccc(-c2nn(-c3ccccc3)cc2/C=N/NC(=O)c2ccc(Br)o2)cc1 | inactive | –
36 | Cc1csc(NC(=O)Cc2c[nH]c3ccccc23)n1 | 11.2 µM (active) | –
37 | O=C(N=NC(=O)c1ccc2c(O)n(C3CCCCC3)c(O)c2c1)c1cccnc1 | inactive | –
38 | COc1ccc(Oc2ncc3nc(-c4cccs4)c(=O)n(C)c3n2)cc1 | 3.16 µM (active) | –
39 | C[C@H](NC(=O)/C(C#N)=C/c1ccc(O)c(O)c1)c1ccccc1 | 15.8 µM (active) | –
40 | COc1ccc(/C=C2\CCCC3C2=NN(C(=O)c2ccco2)C3c2ccc(OC)c(OC)c2)cc1OC (stereo unspecified) | inactive | –
41 | Cc1nc(SCC(=O)Nc2c(C)n(C)n(-c3ccccc3)c2=O)nc(C)c1C | inactive | –
42 | CCCn1c2c(c(O)c(C(=O)NCc3ccccc3)c1=O)CCCC2 | 1.26 µM (active) | –
43 | CC(=O)N1CCC2(CCCN(C(=O)Nc3cccc(F)c3)C2)CC1 | inactive | –
44 | Cc1nc2c(C)cccn2c1/C(O)=C1\C(=O)C(=O)N(CCN2CCOCC2)C1c1cccs1 (stereo unspecified) | inactive | –
45 | COc1ccc(-c2nc(NC(=O)c3ccccc3)sc2-c2ccc([N+](=O)[O-])cc2)cc1 | inactive | –
46 | c1cc2c(cc1C1CCCCC1)c1c3n2CCN[C@H]3CCC1 | 15.8 µM (active) | –
47 | CO[C@H]1[C@@H](OC(N)=O)[C@H](O)[C@@H](Oc2ccc3c(O)c(NC(=O)c4ccc(O)c(CC=C(C)C)c4)c(=O)oc3c2C)OC1(C)C | inactive | –
48 | O=C1C2=C(Nc3cc([N+](=O)[O-])ccc3N2)O[C@@H]1c1c[nH]c2ccc(COc3ccccc3)cc12 | 2.51 µM (active) | –

Row | SMILES | AC50 | activity, negative = inhibition
49 | Cc1ccc(-c2ccc(=O)n(CC(=O)NCCN3CCCCC3C)n2)cc1 (stereo unspecified) | inactive | –
50 | Cc1cc(Oc2ccccc2)nc(NCc2ccccc2)n1 | 12.6 µM (active) | –
51 | COc1ccc(-n2c(=S)[nH]c3cc(C(=O)NCCCN4CCCC4=O)ccc3c2=O)cc1 | 25.1 µM (active) | –
52 | O=C(c1cnccn1)N1CCC[C@@]2(CCN(Cc3ccncc3)C2)C1 | 15.8 µM (active) | –
53 | CC(C)(C)c1ccc(C(=O)NCCC(=O)NCc2ccco2)cc1 | 1.58 µM (active) | –
54 | N#Cc1cccc(-c2ccc3ncnc(NCc4ccccc4)c3c2)c1 | 0.1 µM (active) | –
55 | O=[N+]([O-])c1ccc(N2CCCC2)cc1NCc1ccccc1 | 0.794 µM (active) | –
56 | CC(Oc1ccc(Cl)cc1)c1ccnn1S(=O)(=O)c1ccccc1 (stereo unspecified) | 15.8 µM (active) | –
57 | Cn1c(-c2sc(=S)n(-c3ccccc3)c2N)nc2ccccc21 | 0.708 µM (active) | –
58 | Nc1nc2c(c(=O)[nH]1)N[C@H](CCNc1ccc(C(=O)O)cc1)CN2 | – | -4.28% [at 11.4 µM] (inactive)
59 | c1ccc2nc(C3=NCCN3)ccc2c1 | 5.01 µM (active) and 794 nM (active) | –
60 | COc1ncc2nc(-c3ccccc3)c(=O)n(C)c2n1 | 1.58 µM (active) | –
61 | Cc1ccc(C(=O)Nc2cc3c(oc2=O)CCCC3=O)cc1 | 14.1 µM (active) | –
62 | CCC(CC)C(=O)Nc1c2cnn(-c3ccccc3)c2nc(=O)n1-c1ccccc1 | inactive | –
63 | O=C(O)CNCCc1ccccc1 | – | -1.5% [at 11.4 µM] (inactive)
64 | COC(=O)c1ccc(Oc2cc(C)nc(-n3nc(C)cc3C)n2)cc1 | 8.91 µM (active) | –
65 | COc1cccc(N2CCN(C(=O)Nc3ccc4c(c3)NC(=O)CO4)CC2)c1 | inactive | –
66 | CCc1cc2c(nc1CC)CCN(CC/C(C)=N/O[C@@H](C)c1cn([C@H](CO)Cc3ccccc3)nn1)C2 | – | -13.3% [at 11.4 µM] (inactive) and 1.01% [at 11.4 µM] (inactive)
67 | c1ccc(-c2nccc(-c3ccc(-n4cnc5ccccc54)cc3)n2)nc1 | 10 µM (active) | –
68 | NC(=O)C1CCN(C(=O)OCc2ccccc2)CC1 | inactive | –
69 | C[C@@H](CS(=O)(=O)Cc1ccccc1)C(N)=O | – | -13.3% [at 11.4 µM] (inactive)
70 | C[C@@H](c1ccccc1)N1C(=O)[C@H]2[C@H]3[C@H](O)[C@H](O)C/C(=N/OCc4ccccc4)[C@H]3CC[C@@H]2C1=O | – | -3.77% [at 11.4 µM] (inactive)
71 | CN[C@@H]1[C@H](O[C@@H]2O[C@H](CO)[C@@H](N)[C@H](O)[C@@H]2O)O[C@H]2C[C@@H](N)[C@@H](O[C@H]3[C@@H](O)[C@H](O)[C@H](N)C[C@@H]3N)O[C@H]2[C@H]1O | – | -8.22% [at 25.6 µM] (inactive)
72 | CCOC(=O)C1CCCN(c2ncnc3c2cnn3-c2ccc(Cl)cc2)C1 (stereo unspecified) | 8.91 µM (active) | –

Row | SMILES | AC50 | activity, negative = inhibition
73 | CNCCCC1c2ccccc2C=Cc2ccccc21 | inactive | –
74 | CCCCC(=O)NCCc1c(Cc2ccccc2)[nH]c2ccccc12 | 3.16 µM (active) | –
75 | CCCCCC1=C2CNC(CCC)(C(=O)OC)C=C2C(C)C1=O (stereo unspecified) | 31.6 µM (active) | –
76 | Cc1cc2c(cc1C)NC1=C(N2)O[C@H](c2c[nH]c3ccc(COc4ccccc4)cc23)C1=O | 2.51 µM (active) | –
77 | Cc1cccc(N(C)C(=S)Oc2ccc3ccccc3c2)c1 | 2.51 µM (active) | –
78 | CC[N+](CC)(CC)CC(=O)Nc1c(C)cccc1C | inactive | –
79 | C/C(CC(=O)NCc1ccco1)=N\NC(=O)Cc1ccccc1 | inactive | –
80 | O=C(c1cc(Br)ccc1O)c1cc(Br)ccc1O | 1 µM (active) | –
81 | CSc1ccc(CNc2ccc(Cl)cc2)cc1 | 10 µM (active) | –
82 | Cc1cc(C)c(C#N)c(SCC(=O)c2ccc(Cl)cc2Cl)n1 | 2.24 µM (active) | –
83 | CC(C)CNc1nc(N)[nH]c(=O)c1NC=O | – | -20.7% [at 11.4 µM] (inactive)
84 | CCN(CC)C(=O)Cn1cc(/C=C(\C#N)C(=O)N2CCN(c3ccccc3)CC2)c2ccccc21 | inactive | –
85 | N=C(N)SCc1cccc(-c2nc3ccccc3c(=O)o2)c1 | – | -10.3% [at 2.29 µM] (inactive)
86 | COc1cccc(/C=N/NC(=O)c2c(-c3ccccc3)noc2C)c1 | inactive | –
87 | CC(C)=NOCc1ccc(-c2cc(-c3ccccc3)no2)cc1 | – | -4.03% [at 11.4 µM] (inactive)
88 | COC(=O)c1ccc2ccn(CC(=O)NC3CCCCC3)c2c1 | inactive | –
89 | CCOC(=O)NC(=O)CSc1nc2ccc(OCC)cc2[nH]1 | 2.51 µM (active) | –
90 | N#CCCn1c(=O)c(-c2cccs2)nc2cnc(Oc3cccc(Cl)c3)nc21 | 3.16 µM (active) | –
91 | O=C(O)CC1(CC(=O)O)Nc2ccccc2SC1=O | – | 2.04% [at 2.29 µM] (inactive)
92 | Cc1cc(C)cc(-n2c(C)cc(C=C(C#N)C#N)c2C)c1 | inactive | –
93 | CC1(C)C(=O)NC2=C1C(=O)C(=O)c1ccccc12 | 3.16 µM (active) | –
94 | COC(=O)CNC(=O)CN1C(=O)N(c2ccccc2)C(N(O)C(=O)Nc2ccccc2)C1(C)C (stereo unspecified) | inactive | –
95 | COc1ccc(CC(=O)NCCN2CCCC2)cc1 | inactive | –
96 | COC(=O)[C@@]1(Cc2ccc(F)cc2)[C@H]2c3cc(C(=O)N(C)C)n(CCCNc4ccc(C(F)(F)F)cc4Cl)c3C[C@H]2CN1C(=O)c1ccccc1 | inactive | –
